TRPV1 agonist: HTS Assay for Compounds that Act as Agonists of the Vanilloid Receptor 1; Transient receptor potential cation channel subfamily V member 1 (Homo sapiens), Q8NER1; TRPV1-expressing cells, Fluo-8 calcium influx, agonist mode; activation, % at 8.33 µM; actives 0.19% (n = 320,000); in the data active = activation above about 80%; inconclusive = between about 30% and that limit
Target sequence (Q8NER1 whole entry, looked up): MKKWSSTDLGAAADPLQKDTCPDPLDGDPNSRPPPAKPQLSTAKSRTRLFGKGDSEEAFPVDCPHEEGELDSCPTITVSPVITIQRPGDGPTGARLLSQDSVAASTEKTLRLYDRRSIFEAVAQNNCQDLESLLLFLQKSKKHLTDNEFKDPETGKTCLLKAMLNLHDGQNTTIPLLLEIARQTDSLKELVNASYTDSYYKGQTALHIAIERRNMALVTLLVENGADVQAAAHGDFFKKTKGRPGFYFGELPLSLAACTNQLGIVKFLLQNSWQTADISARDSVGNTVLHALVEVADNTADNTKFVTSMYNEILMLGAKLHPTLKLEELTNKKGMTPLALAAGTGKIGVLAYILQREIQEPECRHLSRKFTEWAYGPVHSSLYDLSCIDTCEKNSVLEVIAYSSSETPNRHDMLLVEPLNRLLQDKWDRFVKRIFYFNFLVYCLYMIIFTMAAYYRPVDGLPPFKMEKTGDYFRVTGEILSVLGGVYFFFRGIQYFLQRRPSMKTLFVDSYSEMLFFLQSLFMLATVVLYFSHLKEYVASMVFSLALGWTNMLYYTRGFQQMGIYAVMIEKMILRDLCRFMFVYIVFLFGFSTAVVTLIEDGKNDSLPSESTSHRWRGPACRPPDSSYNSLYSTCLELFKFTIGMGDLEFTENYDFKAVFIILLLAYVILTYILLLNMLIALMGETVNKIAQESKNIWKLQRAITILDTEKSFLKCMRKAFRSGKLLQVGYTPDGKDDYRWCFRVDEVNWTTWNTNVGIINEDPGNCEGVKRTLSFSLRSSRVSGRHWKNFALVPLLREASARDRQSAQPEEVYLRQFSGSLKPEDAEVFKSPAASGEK
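Fluo-8 calcium influx in TRPV1-expressing cells, kinetic read (ex 480/em 520 nm). Compound added and read 3 min for agonist activity, followed by capsaicin at EC20 final and 2 min further read for enhancement.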
uPA generation: qHTS for Inhibitors of Cell Surface uPA Generation. cell surface uPA generation assay, qHTS. Potency, µM (doses to about 38.3 µM), actives largely listed as inhibitors. actives 0.31% (n = 330,000). AID 540303, 2011; active = well fitted inhibition curve with a large enough effect; inconclusive = small, poorly fitted or top-dose-only effect; inactive = no such curve, though single readings can be large or run the other way; tested in mouse RAW 264.7 cells; note: nearly all actives have a fitted effect of over 55% in size
RORgamma inh: qHTS for inhibitors of ROR gamma transcriptional activity. Potency, µM (top dose mostly 53.6 µM), usual class: inhibitors. Nuclear receptor ROR-gamma (Mus musculus), P51450. Drosophila S2 Gal4-RORgamma UAS-luciferase reporter, 20 h. actives 5.4% (n = 310,000); note: nearly all actives have a fitted effect of over 60% in size
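Using a luciferase readout, inhibitors were identified by reduced reporter activity in Drosophila cells coexpressing a copper-inducible Gal4–ROR gamma fusion and UAS-driven Photinus luciferase, incubated 20 hr after 700 uM copper sulfate.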
TRPV1 PAM: HTS Assay for Compounds that Act as Potentiators of the Vanilloid Receptor 1 | Transient receptor potential cation channel subfamily V member 1 (Homo sapiens), Q8NER1 | TRPV1-expressing cells, Fluo-8 calcium influx, capsaicin EC20 potentiation | potentiation, % at 8.33 µM | actives 0.02% (n = 320,000) | AID 540277, 2011; in the data active = potentiation above about 80%; inconclusive = between about 30% and that limit
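TRPV1-expressing cells were cultured overnight at 35.5C and loaded with Fluo-8 calcium dye for 40 to 90 min at room temperature. After a 10 s baseline, compound was added and calcium influx was read kinetically for 3 min (ex 480/em 520 nm).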
VP16 counter: VP16 counterscreen qHTS for inhibitors of ROR gamma transcriptional activity; Drosophila S2 Gal4-VP16 UAS-luciferase, luminescence, 20 h; Potency, µM (titrated, usually from 53.6 µM), usual class: inhibitors; actives 3.5% (n = 310,000);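 note: Gal4-VP16 expression switched on by copper sulfate through the metallothionein promoter; nearly all actives have a fitted effect of over 50% in size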
Large screens that a line does not name were inactive. This is a sample that favours compounds with a hit; in the whole collection about 5.8% have one here. Unless noted, calls come from the whole dose curve; as a rule, active = well fitted curve in the direction sought with a large enough effect; inconclusive = small, poorly fitted or top-dose-only effect, or another doubt; inactive = no such curve, though single readings can be large; an effect the other way counts as inactive or inconclusive.

CN=c1scc(C)n1/N=C/c1ccc(O)cc1	RORgamma inh inconclusive, VP16 counter 2.5µM
Cc1ccccc1/C=N/NC(=O)Cc1ccc(Cl)cc1	none
NS(=O)(=O)c1ccc(CCNC(=O)CNC(=O)c2ccccc2F)cc1	none
Cc1ccc(NC(=S)NN2CCN(C)CC2)cc1	none
CCOC(=O)C1=C(C)NC2=C(C(=O)CC(C)(C)C2)C1c1cccc(C)n1 (stereo unspecified)	none
CC(C)(C)OC(=O)NCc1ccc(NC(=O)c2nc[nH]c2C(=O)N[C@@H](Cc2ccccc2)C(=O)OCc2ccccc2)cc1	RORgamma inh 7.1µM, VP16 counter inconclusive
Nc1ncnc(Sc2ccc(Cl)cc2)c1[N+](=O)[O-]	none
CN(C)S(=O)(=O)c1cccc(-c2nn(-c3ccccc3)cc2/C=C(\C#N)c2nc3ccccc3[nH]2)c1	none
COc1cccc(C(=O)N/N=C(\C)CC(=O)Nc2ccc(N(C)C)cc2)c1	none
CC1CN(S(=O)(=O)c2ccc(C(=O)Nc3nc(-c4cc5ccccc5o4)cs3)cc2)CC(C)O1 (stereo unspecified)	RORgamma inh inconclusive, VP16 counter 2.82µM
CCOC(=O)CC1(NC(=O)c2cc(COc3cccc(OC)c3)on2)CCCCC1	TRPV1 agonist inconclusive, RORgamma inh inconclusive, VP16 counter inconclusive
O=C(Nc1ccc(N2CCN(C(=O)c3cccs3)CC2)cc1)c1ccc([N+](=O)[O-])o1	RORgamma inh 13µM, VP16 counter inconclusive (no result: uPA generation)
Cc1ccc2c(c1)COc1c3ccc(C(=O)O)cc3nn1-2	uPA generation inconclusive, RORgamma inh 2µM, VP16 counter 5µM
Cc1c(CNCCc2ccccc2Cl)c(C(=O)O)c(C)n1-c1ccccc1	TRPV1 PAM inconclusive
Fc1cc(F)c(C2SCCN2C(=S)Nc2cccc(C(F)(F)F)c2)c(F)c1 (stereo unspecified)	TRPV1 agonist inconclusive, RORgamma inh inconclusive, VP16 counter inconclusive
CC(C)=CCC/C(C)=C/CNC(=O)C[C@H]1C[C@H](C(=O)N2CCCCC2)[C@@]2(CCc3ccccc3)c3[nH]c4cc(CCC(=O)N(C)C)ccc4c3CCN2C1=O	none (no result: TRPV1 agonist, RORgamma inh, TRPV1 PAM, VP16 counter)
CCC(=O)NC(c1ccco1)c1cc(Cl)c2cccnc2c1O (stereo unspecified)	RORgamma inh 1.41µM, VP16 counter 2.82µM
CCCCC(=O)Nc1nnn(CCC)n1	uPA generation inconclusive
CC(C)CC(c1nnnn1C(C)(C)C)N1CCN(Cc2ccccc2)CC1 (stereo unspecified)	none
CCCCc1ccc(NC(=S)NCc2cccc(OC)c2)cc1	TRPV1 agonist inconclusive, RORgamma inh 3.5µM
CC(C)N1CCN(c2ccc(OC[C@@H]3CO[C@@](Cn4cncn4)(c4ccc(Cl)cc4Cl)O3)cc2)CC1	none (no result: TRPV1 agonist, uPA generation, TRPV1 PAM)
O=C(NC(=S)Nc1nc2c(s1)CSc1ccccc1-2)c1ccccc1	RORgamma inh 16µM, VP16 counter inconclusive
CCOC(=O)c1nn(-c2ccccc2)c(=O)c2c(N)scc12	none
CSc1nc2nc3c(cc2c(=O)n1-c1ccccc1C)COC(C)(C)C3	none
O=C(CNC(=O)COc1ccccc1)NCCN1CCOCC1	none (no result: RORgamma inh, VP16 counter)
Cc1ccc(Sc2cc(C)nc(-c3ccccn3)n2)cc1	RORgamma inh 0.35µM, VP16 counter 3.2µM
COc1cccc2oc3cc(C#CC4(O)CCCCC4)ccc3c(=O)c12	TRPV1 agonist inconclusive, uPA generation 7.1µM, RORgamma inh inconclusive, VP16 counter inconclusive
CCCc1cc(=O)n2[nH]cc(-c3ccc(Cl)cc3)c2n1	RORgamma inh 4.5µM, TRPV1 PAM inconclusive, VP16 counter 3.2µM
COc1ccccc1OCCNC(=O)CSC(=S)N1CCCC1	none (no result: RORgamma inh, VP16 counter)
O=C(NC(=S)NCC1CCCO1)c1cccs1 (stereo unspecified)	RORgamma inh 14µM, VP16 counter inconclusive
Cc1cn2c(=O)c3ccccc3nc2n2c(=O)c3ccccc3nc12	none (no result: TRPV1 agonist, uPA generation, TRPV1 PAM)
O=C(Nc1cccc([N+](=O)[O-])c1)c1cc2ccccc2cc1O	RORgamma inh 5.01µM, VP16 counter 4.47µM
